High-throughput results from PubChem.
Sampled rows, rich in hits. Any-hit rate of the full collection: about 12%.
BAZ2B block – blocks human BAZ2B; Q9UIF8; AlphaScreen BAZ2B-H3K14Ac peptide displacement; AID 504333; Potency, µM (series often up to 114 µM), for inactives: top-dose activity change, negative = inhibition, usual class: inhibitors; 4.4% of 360,000 active; note: % is set by controls: 0 for no effect and ±100 for the full control effect; nearly all actives have a fitted effect of over 60% in size
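AlphaScreen displacement: compounds (up to 110uM) incubated 30 min at room temperature with a preformed 50 nM BAZ2B/50 nM biotinylated H3K14Ac peptide complex in PBS pH 7.4 with Tween-20. Donor and acceptor beads at 10 ug/mL final added, 20 min light-protected before reading.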
HP1b chromo inh – HP1-beta chromodomain-methylated histone interaction inhibition; AID 540317; Potency, µM (doses to about 114 µM), for the others: at the top dose activity change, negative = inhibition, usual class: inhibitors; AlphaScreen HP1-beta / biotin-H3K9me3 peptide binding; 0.56% of 390,000 active; note: nearly all actives have a fitted effect of over 70% in size
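AlphaScreen: HP1-beta (50 nM) preformed 30 min with biotin-H3(1-18)K9me3 peptide (50 nM) in PBS pH 7.4, 0.01% Tween-20. Compound added for 30 min at RT, then streptavidin donor/nickel chelate acceptor beads (10 ug/mL) for 30 min.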
JMJD2A Tudor – JMJD2A Tudor domain (human) inhibition | AlphaScreen JMJD2A-Tudor / H3K4me3 peptide binding | Potency, µM (series often up to 114 µM), for inactives: at the highest dose activity change, negative = inhibition, actives largely listed as inhibitors | 4.4% of 390,000 active | AID 504339; note: % is set by controls: 0 for no effect and ±100 for the full control effect; nearly all actives have a fitted effect of over 50% in size
Sfp PPTase inh – blocks B. subtilis Sfp PPTase activity | Biochemical Sfp PPTase activity, qHTS | Potency, µM, without a hit: largest response in the series, negative = inhibition, usual class: inhibitors | 3.5% of 310,000 active | AID 1490;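 note: the enzyme is Sfp with the accession as filed and its product quenches rhodamine fluorescence; 0% = enzyme reaction without inhibitor and -100% = no enzyme wells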
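Step 1, compound plus 15 nM Sfp-PPTase, 15 min, room temperature. Step 2, add rhodamine-CoA (5 uM) and BHQ-2-YbbR (12.5 uM). Step 3, read 525/598 nm fluorescence at 0 and 30 min.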
G9a block – G9a (human) methyltransferase inhibition. Q96KQ7. G9a H3K9 monomethylation, AlphaScreen, 2 h. Potency, µM (highest dose often 102 µM), inactives show top-dose activity, negative = inhibition, hits mostly inhibitors. 8.8% of 350,000 active; note: % is set by controls: 0 for no effect and ±100 for the full control effect; nearly all actives have a fitted effect of over 75% in size
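Signal arises when biotinylated H3K9 peptide, once monomethylated, bridges streptavidin donor and antibody-captured acceptor beads. Enzyme at 20 nM was preincubated 15 min with test compounds; peptide 500 nM and SAM 20 uM then reacted for 2 h.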
L3MBTL1 block – inhibitors of human L3MBTL1. Q9Y468. AlphaScreen L3MBTL1–H3K9me1 peptide binding. Potency, µM (highest dose often 57.1 µM), without a hit: top-dose activity, negative = inhibition, actives largely listed as inhibitors. 0.66% of 230,000 active. AID 485360; note: % is set by controls: 0 for no effect and ±100 for the full control effect; nearly all actives have a fitted effect of over 60% in size
Target sequence (Q9Y468 whole entry, looked up): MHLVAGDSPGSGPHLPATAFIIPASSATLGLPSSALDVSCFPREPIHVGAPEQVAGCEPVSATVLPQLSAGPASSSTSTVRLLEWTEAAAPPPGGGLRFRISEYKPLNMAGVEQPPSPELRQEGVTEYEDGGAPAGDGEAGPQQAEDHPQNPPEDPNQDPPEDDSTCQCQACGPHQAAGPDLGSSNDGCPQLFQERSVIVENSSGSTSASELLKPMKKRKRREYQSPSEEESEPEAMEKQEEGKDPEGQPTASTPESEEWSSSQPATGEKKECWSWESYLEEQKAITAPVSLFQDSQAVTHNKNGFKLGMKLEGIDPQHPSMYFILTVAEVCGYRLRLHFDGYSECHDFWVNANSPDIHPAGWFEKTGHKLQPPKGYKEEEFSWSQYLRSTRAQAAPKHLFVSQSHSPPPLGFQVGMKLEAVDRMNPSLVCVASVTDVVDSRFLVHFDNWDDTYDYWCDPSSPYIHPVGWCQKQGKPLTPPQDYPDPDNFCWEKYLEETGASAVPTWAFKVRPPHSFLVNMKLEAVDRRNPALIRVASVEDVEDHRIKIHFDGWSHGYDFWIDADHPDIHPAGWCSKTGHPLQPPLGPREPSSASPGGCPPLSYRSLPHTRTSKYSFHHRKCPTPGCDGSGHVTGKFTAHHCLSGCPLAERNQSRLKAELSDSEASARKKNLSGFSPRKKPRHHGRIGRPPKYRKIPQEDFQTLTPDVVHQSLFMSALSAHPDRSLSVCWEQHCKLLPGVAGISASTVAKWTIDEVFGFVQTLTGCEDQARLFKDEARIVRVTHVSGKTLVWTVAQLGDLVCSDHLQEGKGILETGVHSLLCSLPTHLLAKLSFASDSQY
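AlphaScreen proximity signal between nickel-chelate acceptor and streptavidin donor beads (final 10 ug/mL) reports binding of 50 nM L3MBTL1 to 75 nM biotin-H3 K9me1 peptide; complex incubated with compounds 30 min at room temperature; cefsulodin titration as control.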
Starred values were filed as active, the others as inactive; ! = a repeat was not active; [ ] = another dose, or the depositor's remark. Calls come from the whole dose curve; as a rule, active = well fitted curve in the direction sought with a large enough effect; inconclusive = small, poorly fitted or top-dose-only effect, or another doubt; inactive = no such curve, though single readings can be large; an effect the other way counts as inactive or inconclusive. Potency is the fitted concentration of half-maximal effect.

`O=C(O)CNS(=O)(=O)c1ccc2c3c(cccc13)C(=O)N2` gave BAZ2B block 42.5%, HP1b chromo inh 4.3%, JMJD2A Tudor 28.2µM*, Sfp PPTase inh -0.6% and L3MBTL1 block -85.2%.
Screening Brc1cccc(CN2CCN(c3ncccn3)CC2)c1 returned BAZ2B block inconclusive, HP1b chromo inh inconclusive, JMJD2A Tudor 20µM*, Sfp PPTase inh -7.8%, G9a block 10µM* and L3MBTL1 block 0.1%.
O=C(Nc1cccc(C(F)(F)F)c1)c1cc2nc(-c3ccccc3)cc(C(F)(F)F)n2n1 was read as BAZ2B block 3.9%, HP1b chromo inh 27.9%, JMJD2A Tudor -4.2% and G9a block -4.5%[59 µM].
Screening COc1cc(NC(=O)CN2C(=O)C(c3ccc(Cl)cc3)=NC23CCCCC3)cc(OC)c1 returned BAZ2B block -6.8%, HP1b chromo inh 28.9%, JMJD2A Tudor -24.8% and G9a block -30.0%[59 µM].
For CCC1CCCCN1C(=S)Nc1ccc(OC(F)F)cc1 (centres undefined) the results were BAZ2B block -33.2%, HP1b chromo inh 23.5%, JMJD2A Tudor 2.6%, Sfp PPTase inh inconclusive, G9a block 4.5%[59 µM] and L3MBTL1 block -3.1%.
Screening CCOC(=O)c1c(N)sc2c1CCN(CCc1ccccc1)C2 returned BAZ2B block -2.2%, HP1b chromo inh 3.1%, JMJD2A Tudor -30.6%, Sfp PPTase inh 0.6%, G9a block -2.4%[0.501 µM] and L3MBTL1 block -1.4%[2.29 µM].
Screening c1ccc(CNCC2COc3ccccc3O2)cc1 (centres undefined) returned BAZ2B block -1.5%, HP1b chromo inh 23.5%, JMJD2A Tudor -3.1%, Sfp PPTase inh 10.0%, G9a block 20.9%[59 µM] and L3MBTL1 block 11.0%.
Screening O=c1cc(O)c(-c2ccccc2Cl)c(Cl)[nH]1 returned BAZ2B block 6.3%, HP1b chromo inh 29.7%, JMJD2A Tudor 0.0%, Sfp PPTase inh 89.1µM* and G9a block 4.0%[12.7 µM].
Screening Cc1ccc(CNC(=O)C2COc3ccccc3C2)cc1 (centres undefined) returned BAZ2B block 19.2%, HP1b chromo inh 54.8%[57 µM], JMJD2A Tudor -14.1% and G9a block 9.0%[59 µM].
COc1ccc(NC(=O)C(C)n2nc(-c3cc(C)ccc3C)c3c(c2=O)CCCC3)cc1 (centres undefined) was read as BAZ2B block -30.0%, HP1b chromo inh 10.6%, JMJD2A Tudor -29.9% and G9a block -32.0%[59 µM].
Screening CC(C)OC(=O)CSc1nnc(Cc2ccccc2)n1Cc1ccco1 returned BAZ2B block 5.6%, HP1b chromo inh 7.8%, JMJD2A Tudor -11.9%, Sfp PPTase inh 22.4µM*, G9a block 8.91µM* and L3MBTL1 block -15.7%.
`COc1ccc(Nc2c3c(nc4ccccc24)CCC3)cc1` gave BAZ2B block -22.7%, HP1b chromo inh 9.8%, JMJD2A Tudor -19.5%, Sfp PPTase inh -11.2% and G9a block 5.5%[2.33 µM].
`O=C(Nc1ccccc1N1CCCC1)C1CCN(S(=O)(=O)c2ccccc2)CC1` gave BAZ2B block -38.5%, HP1b chromo inh -7.6%, JMJD2A Tudor inconclusive, G9a block 50.1µM* and L3MBTL1 block -9.0%.
`Cc1c(N=C2C=CC(=O)c3ccccc32)c(=O)n(-c2ccccc2)n1C` gave BAZ2B block 28.2µM*, HP1b chromo inh 10µM*, JMJD2A Tudor 44.7µM*, Sfp PPTase inh 17.8µM* and G9a block 35.5µM*.
For CCOc1ccc(NC(=O)Cn2c(=O)cc(C)c3c(C)nn(-c4ccc(CC)cc4)c32)cc1 the results were BAZ2B block 2.9%, HP1b chromo inh 69.5%, JMJD2A Tudor -28.3% and G9a block 6.5%[59 µM].
`Cc1ccc(NC(=O)CCCSc2ccccc2)cc1S(=O)(=O)N1CCOCC1` gave BAZ2B block -17.4%, HP1b chromo inh 27.0%, JMJD2A Tudor -18.8%, Sfp PPTase inh 15.6%, G9a block -14.6% and L3MBTL1 block -2.3%.
For CC1(c2ccc(OC(F)F)cc2)NC(=O)N(CC(=O)Nc2cccnc2Cl)C1=O (centres undefined) the results were BAZ2B block -1.1%, HP1b chromo inh 23.1%, JMJD2A Tudor -5.5%, G9a block 26.2%[59 µM] and L3MBTL1 block -5.3%.
Screening Cc1cccc(N2CCN(C(=O)c3ccc4nccnc4c3)CC2C)c1 (centres undefined) returned HP1b chromo inh 23.2%, JMJD2A Tudor -19.3% and L3MBTL1 block -4.4%.
O=C(O)c1ccc(-n2c(-c3cc(C4CC4)[nH]n3)n[nH]c2=S)cc1 was read as BAZ2B block -10.4%, HP1b chromo inh 43.6%, JMJD2A Tudor 20µM*, Sfp PPTase inh 56.2µM*, G9a block 17.8µM* and L3MBTL1 block 0.3%.
CC(NC(=O)Cc1ccccc1)C(=O)O (centres undefined) was read as BAZ2B block -37.4%, HP1b chromo inh 36.2%, JMJD2A Tudor -12.9%, G9a block -27.3%[0.501 µM] and L3MBTL1 block -0.8%.
`Cc1ccc(C)c(N(Cc2cc3ccc(C)cc3[nH]c2=O)C(=O)c2ccco2)c1` gave BAZ2B block -8.5%, HP1b chromo inh 15.4%, JMJD2A Tudor -15.3%, Sfp PPTase inh -16.1%, G9a block -4.5%[59 µM] and L3MBTL1 block -8.1%.
O=C(O)c1ccc(/C=C2\SC(=S)N(NC(=O)c3ccccc3)C2=O)cc1 was read as BAZ2B block -20.1%, HP1b chromo inh 30.1%, JMJD2A Tudor -7.4%, Sfp PPTase inh 4.3% and G9a block inconclusive.
Screening Cc1ccc(C)c(OCCCNCc2ccccc2)c1 returned BAZ2B block inconclusive, HP1b chromo inh -19.5%, JMJD2A Tudor 44.7µM*, Sfp PPTase inh 6.0%, G9a block inconclusive and L3MBTL1 block 5.1%.
NS(=O)(=O)c1ccc(NC(=S)NC2CCCCC2)cc1 was read as BAZ2B block -29.2%, HP1b chromo inh -3.8%, JMJD2A Tudor -14.1%, Sfp PPTase inh 7.94µM*, G9a block 25.1µM* and L3MBTL1 block -3.7%.
Oc1ccc(/C=N/Nc2ccc(C(F)(F)F)cn2)c(O)c1 was read as BAZ2B block 28.2µM*, Sfp PPTase inh 15.9% and G9a block 14.5%.
Cc1ccc2c(c1)c1c3n2CCN(C(=O)c2cccc(C(F)(F)F)c2)C3CCC1 (centres undefined) was read as BAZ2B block 28.2µM*, HP1b chromo inh -24.1%, JMJD2A Tudor inconclusive and G9a block 7.94µM*.
`CCN1CCn2c3c(c4cc(Cl)ccc42)CCCC31` (centres undefined) gave BAZ2B block 35.5µM*, HP1b chromo inh 4.3%, JMJD2A Tudor -26.0%[11.4 µM], Sfp PPTase inh inconclusive, G9a block inconclusive and L3MBTL1 block -10.7%.
